Screen size: about 4,100 compounds; about 1,600 (39%) were called active. Roughly 25% stayed inconclusive and do not appear here. Calls follow the shape of the dose curve; as a rule, active = well fitted inhibition curve with a large enough effect; inconclusive = small, poorly fitted or top-dose-only effect; inactive = no such curve, though single readings can be large or run the other way. The list shows a part of the results. A call without a number means that no potency is given here.
Assay: qHTS Validation assay for Inhibitors of Plasmodium falciparum Dd2 growth in vitro; also: nearly all actives have a fitted effect of over 70% in size
Settings: P. falciparum Dd2 in RBCs, SYBR Green growth, 72 h; series mostly up to 28.7 µM
Procedure, shortened: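 P. falciparum Dd2-infected red blood cells (2.5% hematocrit, 0.3% parasitemia) grown 72 h at 37 °C under 5% O2 with compounds in a titration, 29 uM to 0.5 nM final. Growth read as SYBR Green-1 fluorescence after ~16 h lysis; artesunate 300 nM as positive control.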
Potency is read from the fitted curve at half-maximal effect.

Row | Structure (SMILES) | Potency
1 | COc1ccc(-n2cc(CNC3CCN(C)CC3)c(-c3cccc(F)c3)n2)cc1 | 10.6 µM (active)
2 | CCCc1cc(=O)oc2cc(C)cc(OC(C)C(=O)NCC(O)c3ccccc3)c12 (configuration not stated) | 0.842 µM (active)
3 | CCOCCCn1c(=N)c(C(=O)NCc2cccnc2)cc2c(=O)n3ccccc3nc21 | inactive
4 | O=C(c1ccsc1)N1CCN(c2nnc3ccc(C(F)(F)F)cn23)CC1 | inactive
5 | O=C1NC(=NC2CCCCC2)C2(CCCN([S+](=O)([O-])c3ccccc3)C2)N1c1cccnc1 (configuration not stated) | inactive
6 | COc1ccc(/C=N/Nc2cc(C)nc(-n3nc(C)cc3C)n2)c(OC)c1 | 5.31 µM (active)
7 | CCc1noc(-c2cn(C3CCN(C(=O)Cc4cccc(OC)c4)CC3)nn2)n1 | inactive
8 | COCCNc1ncccc1-c1noc([C@@H]2CCCN2Cc2ccccn2)n1 | 7.69 µM (active)
9 | CC(=O)N1CCN([C@H]2[C@@H]3OC[C@@H](O3)[C@@H](NC(=O)Nc3ccccc3)[C@@H]2O)CC1 | inactive
10 | CCOC(=O)c1ccc(NC(=O)c2ccco2)cc1 | inactive
11 | COc1ccc(CCn2c(=N)c(C(=O)NC3CCCC3)cc3c(=O)n4cccc(C)c4nc32)cc1 | 0.75 µM (active)
12 | COc1ccccc1N1CCN(C(=O)c2ccc3c(=O)n(Cc4ccc5c(c4)OCO5)c(=O)[nH]c3c2)CC1 | 2.99 µM (active)
13 | CCOc1ccc(C(=O)NCc2nc3cccnc3n2Cc2cccc(OC)c2)cc1 | inactive
14 | CCCC1=Nc2cc(C(=O)NCCCN3CCCCC3CC)ccc2Sc2ccc(C)cc21 (configuration not stated) | 9.44 µM (active)
15 | COc1ccc(CCN2CC(C(=O)N3CCC(CO)CC3)CCC2=O)cc1 (configuration not stated) | inactive
16 | CN1C(=O)CCC2(C(=O)O)CCCC=C12 (configuration not stated) | inactive
17 | CC(C)NC(=O)N1CCCC(Cn2c(C3CC3)nc3cccnc32)C1 (configuration not stated) | inactive
18 | COc1ccccc1C(=O)N1CCCN(c2nnc3cccc(C)n23)CC1 | inactive
19 | CCOc1cc(C(=O)Nc2nnc(CC)s2)ccc1OCC(=O)N1CCOCC1 | inactive

Row | Structure (SMILES) | Potency
20 | CCCCN(C)CCNC(=O)c1cc2c(-c3cccc(OC)c3)nn(C)c2s1 | 6.68 µM (active)
21 | CN1C(=O)COC[C@@H]1[C@H](O)c1ccc(NC(=O)c2ccccc2)cc1 | inactive
22 | COc1ccc(NC(C)C(=O)Nc2cc(C(F)(F)F)ccc2N2CCOCC2)c(OC)c1 (configuration not stated) | 0.842 µM (active)
23 | O=C1Nc2ccc(-c3ccc(Cl)cc3)cc2C(=O)N2CCN(C(=O)c3ccccc3)C[C@H]12 | inactive
24 | Cc1cnc(C(=O)Nc2cccc3cccnc23)cn1 | 2.66 µM (active)
25 | O=C1NCCCCCCN(C(=O)c2cnccn2)[C@H]2CCCC[C@@H]12 | inactive
26 | COc1ccc(C(=O)N2CCCC(n3cc(-c4nc(C(C)C)no4)nn3)C2)cn1 (configuration not stated) | inactive
27 | Cc1cc(Nc2ccc(C)c(C)c2)n2nc(C)nc2n1 | 4.73 µM (active)
28 | Cc1ccccc1-n1c(SCC(=O)Nc2ccc(Cl)cc2Cl)nc(O)cc1=O | inactive
29 | CSc1cccc(NC(=O)Cn2c(-c3ccc(F)cc3)nc(C)c(CCO)c2=O)c1 | 13.3 µM (active)
30 | CCc1ccccc1NC(=O)c1cn(C)c(=O)c2ccccc12 | inactive
31 | Cc1cc(C)n(Cc2ccc(C(=O)N3CCC(c4noc(-c5cccnc5)n4)C3)o2)n1 (configuration not stated) | inactive
32 | CN1C(=O)C2(CCN(C(=O)c3ccn(C(C)(C)C)c3)CC2)c2ccccc21 | inactive
33 | O=C(NCc1ccco1)C1CN(S(=O)(=O)c2ccccc2)CC12CCCCC2 (configuration not stated) | inactive
34 | CCOc1ccc(C(C)NC(=S)NC2CCCCC2)cc1OCC (configuration not stated) | 0.211 µM (active)
35 | O=c1[nH]c(N2CCOCC2)nc2c1CCN(Cc1cc(F)c(F)cc1F)CC2 | 15 µM (active)
36 | COc1cc(Cl)c(C)cc1NC(C)C(=O)Nc1cc(C(F)(F)F)ccc1N1CCOCC1 (configuration not stated) | 0.422 µM (active)
37 | O=C(Nc1ccc(C(=O)OC[C@@H]2CCCN3CCCC[C@H]23)cc1)c1cccc(Br)c1 | 6.68 µM (active)
38 | O=C(CC(c1ccc(F)cc1)c1cn(Cc2ccccc2)c2ccc([N+](=O)[O-])cc12)N1CCOCC1 (configuration not stated) | 9.44 µM (active)

Row | Structure (SMILES) | Potency
39 | CC1=C[C@@H](CNC(=O)COc2ccccc2)[C@H](C(C)C)C[C@H]1Cc1nnc(-c2cncn2C)o1 | 13.3 µM (active)
40 | O=C(Nc1ccc(-c2nnc3n2CCCC3)cc1)c1ccccc1F | inactive
41 | Cc1ccc(OCC(=O)Nc2ccccc2C(=O)OCc2cc(=O)n3ccsc3n2)cc1 | inactive
42 | Cn1cnnc1-c1nn(C)c2c1CN(C(=O)c1cc3ccccc3[nH]1)CC2 | inactive
43 | Cc1cc(C)n(CC(=O)N2C[C@@H](COc3ccccc3)[C@H](C(N)=O)C2)n1 | inactive
44 | CN1CCN(c2nc(Nc3ccc(O)cc3)nc3ccccc23)CC1 | 4.22 µM (active)
45 | c1ccc(Nc2cc3c(cn2)CN(Cc2ccsc2)CCN3)cc1 | 13.7 µM (active)
46 | COc1ccc(OC)c(CCNC(=O)c2nc(-c3ccc(Cl)cc3)n3c2CCCCC3)c1 | inactive
47 | Cc1[nH]c2c(C)cccc2c(=O)c1Br | 5.31 µM (active)
48 | CCOC(=O)c1c(C)[nH]c(C(=O)CSc2nnc(C3CC3)n2N)c1C | 1.5 µM (active)
49 | COc1ccc(C(=O)N[C@@H]2CCC[C@@H]2C(=O)NC(C)C)cc1 | inactive
50 | CCN(CC)CCC(c1ccc(N(C)C)cc1)c1c(O)cc(OC)cc1OC (configuration not stated) | 3.35 µM (active)
51 | CN(C)C[C@@H]1CN(C)C[C@H]1NS(=O)(=O)c1ccc(Br)cc1 | 13.3 µM (active)
52 | CN1CCN(C(=O)c2ccc3c(c2)N(Cc2c(F)cccc2Cl)C(=O)c2ccccc2S3)CC1 | 0.0596 µM (active)
53 | Nc1nonc1-n1nnc(C(=O)N/N=C/c2ccc(F)cc2)c1-c1ccc2c(c1)OCO2 | 0.335 µM (active)
54 | Cc1nc2c(c(-c3ccc(O)cc3)n1)CN(C(=O)c1cccc(Cl)c1)CC2 | inactive
55 | Cc1ccc(-c2cc(=O)c3cc(C)ccc3[nH]2)cc1 | 10.6 µM (active)
56 | Cc1ccccc1OCC(=O)Nc1ccccc1C(=O)OCc1cc(=O)n2ccsc2n1 | inactive
57 | COCCN1C(=O)CS(=O)(=O)C12CCN(C(=O)C1(c3ccccc3)CC1)CC2 | inactive

— PubChem BioAssay AID1347416 (National Center for Advancing Translational Sciences (NCATS), 2020)
